Measured values: PubChem BioAssay AID588489 (Sanford-Burnham Center for Chemical Genomics, 2011)
About 1,300 (0.36%) of roughly 360,000 compounds were called active. Rule as the data show it: active = inhibition above about 35% (passing the limit was not always enough); inactive = the rest. The sample as a whole holds a higher share of actives than the screen did.

Each molecule was assayed against Polyadenylate-binding protein 1 (Homo sapiens) (UniProt P11940) (assay: PAM2 peptide displacement from PABP1 MLLE – biochemical, fluorescence polarization, FITC-PAM2, GST-MLLE, primary screen (AID 588489;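 also: plate controls were DMSO wells with GST-MLLE for no effect and wells lacking GST-MLLE protein for full effect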)). Settings: at 20 µM, active compounds read high.
Sequence of Polyadenylate-binding protein 1 (Homo sapiens) (P11940 whole entry, looked up): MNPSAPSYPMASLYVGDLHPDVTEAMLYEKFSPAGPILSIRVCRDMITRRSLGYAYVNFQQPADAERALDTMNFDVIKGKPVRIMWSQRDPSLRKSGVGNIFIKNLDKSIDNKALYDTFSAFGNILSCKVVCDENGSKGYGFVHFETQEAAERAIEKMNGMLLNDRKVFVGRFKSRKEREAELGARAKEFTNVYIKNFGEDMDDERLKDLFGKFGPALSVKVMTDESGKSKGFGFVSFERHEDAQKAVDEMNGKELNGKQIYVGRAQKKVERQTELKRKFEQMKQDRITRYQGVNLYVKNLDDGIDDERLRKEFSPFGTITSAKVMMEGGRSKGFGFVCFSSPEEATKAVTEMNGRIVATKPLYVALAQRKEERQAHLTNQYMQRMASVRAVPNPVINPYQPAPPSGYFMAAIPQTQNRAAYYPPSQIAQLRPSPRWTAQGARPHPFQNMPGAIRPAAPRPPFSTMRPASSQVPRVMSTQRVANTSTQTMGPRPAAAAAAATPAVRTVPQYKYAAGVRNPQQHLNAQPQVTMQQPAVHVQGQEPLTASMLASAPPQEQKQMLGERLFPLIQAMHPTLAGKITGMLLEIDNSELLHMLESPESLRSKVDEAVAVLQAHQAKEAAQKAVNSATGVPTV

Row | SMILES | inhibition
1 | CN(C)S(=O)(=O)c1cccc(NC(=O)COC(=O)C2(c3ccccc3F)CCCC2)c1 | 4.77% (inactive)
2 | CC(=O)Nc1ccc(S(=O)(=O)Oc2ccc(Br)cc2C(=S)N2CCOCC2)cc1 | 5.89% (inactive)
3 | Cc1nc(N2CCCC2C(=O)O)c2oc3ccccc3c2n1 (centres undefined) | 2.41% (inactive)
4 | C=CCC(NCCCO)c1cccc(OC)c1OC (centres undefined) | 9.54% (inactive)
5 | COc1cc(/C=C/C(=O)OCC(=O)NCCCc2ccccc2)ccc1O | 7.53% (inactive)
6 | COc1ccc(NC(=O)c2c(C)oc3c2CCCC3)cc1 | 6.57% (inactive)
7 | COc1ccc(C(=O)N2CCN(c3ccc(C(C)=O)cc3F)CC2)cc1S(=O)(=O)NC1CC1 | 0.55% (inactive)
8 | CC(=O)Nc1ccc(N2C(=O)CC(Sc3nccc(C)n3)C2=O)cc1 (centres undefined) | 20.5% (inactive)
9 | CC(NC(=S)Nc1ccc(OC(F)F)cc1)c1ccc(F)cc1 (centres undefined) | -13.4% (inactive)
10 | Cc1cc(C)cc(C(=O)N2CCN=C2SCc2ccc([N+](=O)[O-])cc2)c1 | 34.7% (inactive)
11 | COc1ccc(-c2nc(CS(=O)CC(=O)NCc3cccnc3)c(C)o2)cc1OC (centres undefined) | 23.2% (inactive)
12 | Cc1cccc(N(C(=O)Cc2cccs2)C(C(=O)NC2CCCC2)c2ccsc2)c1 (centres undefined) | -14.8% (inactive)
13 | CC(=O)N(c1ccc2oc(=O)sc2c1)S(=O)(=O)c1ccc(C)cc1 | 41.1% (active)
14 | COc1c(F)c(F)c(-c2csc(N)n2)c(F)c1F | 41% (active)
15 | COC(=O)c1c(C)oc2ccc(N(C(=O)Oc3ccccc3)S(=O)(=O)c3ccccc3)cc12 | 9.28% (inactive)
16 | O=C(c1ccc(Cn2cc([N+](=O)[O-])cn2)o1)N1CCCC1 | -7% (inactive)
17 | O=C(Cc1ccc(Cl)cc1)NC(=S)Nc1ccccc1O | 37.5% (active)
18 | O=C(N/N=C\c1cc(Br)c(Br)o1)C1COc2ccccc2O1 (centres undefined) | -16.5% (inactive)
19 | CCOC(=O)c1c(NC(=O)C(C)Sc2c[nH]c3ccccc23)sc2c1CCC2 (centres undefined) | 2.56% (inactive)
20 | Cc1cccc(NC(=O)CSc2nc3c(c(=O)[nH]2)CCCC3)c1C | -11.1% (inactive)

Row | SMILES | inhibition
21 | Nc1cccc2c1C(=O)N(Cc1nnc(-c3ccccc3Br)o1)C2=O | 41.2% (active)
22 | O=S(=O)(c1cccc(Cn2nnc(-c3ccc(F)cc3)n2)c1)N1CCOCC1 | -5.3% (inactive)
23 | COCCN(C(=O)c1ccccc1F)c1c(N)n(Cc2ccccc2)c(=O)[nH]c1=O | -9.82% (inactive)
24 | CCCSc1nc2c(c(=O)n(C)c(=O)n2C)n1Cc1ccc(C)cc1 | -1.85% (inactive)
25 | C=C1c2cccc(OC)c2O[C@H](C(=O)OCC)[C@@H]1CCCCCC | -73.6% (inactive)
26 | COc1cc2c(cc1NC(=O)COC(=O)/C=C/c1ccccc1)oc1ccccc12 | 11% (inactive)
27 | NC(=S)c1ccc(C(N)=S)o1 | 37.7% (active)
28 | COCCn1c(N)c(NCc2ccccc2)c(=O)[nH]c1=O | 44.1% (active)
29 | O=C(c1ccc(F)cc1)N1CCC(n2nnc3ccccc32)CC1 | -6.3% (inactive)
30 | CCn1c(CNC(=O)c2ccc(OC)c(OC)c2)nnc1SCC(=O)Nc1ccccc1 | -12% (inactive)
31 | Cc1cccc(NC(=S)Nc2ccc(Cl)c(Cl)c2)c1 | 37.8% (active)
32 | O=S(=O)(c1ccc(F)cc1)N1CC=C(c2ccccc2)CC1 | -8.32% (inactive)
33 | COc1cc(NC(=O)Nc2ccc(C)cc2)cc([N+](=O)[O-])c1 | -3.48% (inactive)
34 | CCOC(=O)c1sc(=S)n(-c2cccc(OC)c2)c1N | 40.5% (active)
35 | Cc1ccc(OCC(=O)Nc2ccccc2C(=O)NC2CC2)cc1C | 8.8% (inactive)
36 | Cc1cc(-c2csc(N)n2)c(C)n1-c1ccccc1 | -12.2% (inactive)
37 | COc1ccc(Br)cc1C(=O)Nc1cccc(C)c1C | 21.9% (inactive)
38 | Cc1cccc(OCCNC(=S)NC(=O)c2cccnc2)c1 | 22% (inactive)
39 | Cc1ccc(C(=O)N/N=C\c2cc(Br)c(Br)o2)cn1 | 69.9% (active)
40 | COCCNC(=O)CSc1nc(N)c(NC(=O)c2ccco2)c(=O)[nH]1 | -1% (inactive)

Row | SMILES | inhibition
41 | COc1ccc(Br)cc1C(=O)NC(=S)Nc1cc(-c2nc3ccccc3[nH]2)ccc1C | 43.3% (active)
42 | O=C1CCC(=O)N(c2ccccc2)N1 | 3.9% (inactive)
43 | COc1ccc(C(CNCC(=O)Nc2ccccc2F)N(C)C)cc1 (centres undefined) | 4.22% (inactive)
44 | CC(=O)Nc1ccc(SCC(=O)Nc2ccccc2Oc2ccccc2)cc1 | 38.1% (active)
45 | Cc1csc(NC(=S)Nc2cccc(Cl)c2)n1 | 35.5% (active)
46 | COc1ccc(C(=O)C[n+]2ccc(N)c(C)c2C)cc1 | -11.1% (inactive)
47 | C[C@@H]1NS(=O)(=O)c2cc(Cl)ccc2O[C@@H]1c1ccccc1 | -9.19% (inactive)
48 | Cc1ccc(C2CCN(C(=S)Nc3cccc(Cl)c3)C2)cc1 (centres undefined) | -122% (inactive)
49 | CC(C)(C)[C@H]1C=C(C(=O)NCc2ccccc2)O[C@@H](OCc2ccc(CO)cc2)C1 | -0.14% (inactive)
50 | O=C(NCc1cn2ccsc2n1)Nc1cccc(Cl)c1 | -5.66% (inactive)
51 | CCOC(=O)c1cc2sccc2n1Cc1ccc(C#N)cc1 | -2.73% (inactive)
52 | CCOC(=O)CNc1nc(Cl)nc(Nc2ccc(OC)cc2OC)n1 | 1.38% (inactive)
53 | CC(=O)Nc1cc(-c2ccc(N3CCN(C)CC3)cc2)cn2c(-c3ccc(F)cc3)cnc12 | -30.8% (inactive)
54 | CC(=O)c1cnc(SCCN2C(=O)c3ccccc3C2=O)nc1C | 4.46% (inactive)
55 | CCOc1ccccc1NC(=S)NC(=O)CCc1ccccc1 | 17.8% (inactive)
56 | COc1ccccc1-c1cc2nc(NCc3cccc(Cl)c3)ccn2n1 | 10.3% (inactive)
57 | COC(=O)C1=CN(c2ccc(F)c(F)c2)C=C(C(=O)OC)C1c1ccc([N+](=O)[O-])cc1 | 9.34% (inactive)
58 | COc1ccc(C)cc1NC(=S)N1CCOCC1 | -27.2% (inactive)
59 | CCOC(=O)CSc1nc(C)c(Oc2ccc(Cl)cc2Cl)c(=O)[nH]1 | -8.63% (inactive)
